Each structure is given as a SMILES string.

Among the test systems are CHRF288-11; CMK; CMS; M07e; ML-2; MOLM-13; MV4-11; U937.
Settings in all cases: 72 h, relative to cycloheximide control, log10 luminescence

Regarding `C[C@]12CC[C@@H]3c4ccc(OC(=O)N(CCCl)CCCl)cc4CC[C@H]3[C@@H]1CC[C@@H]2OP(=O)(O)O` [SJ000518944-1, ES[…] SODIUM], the CHRF288-11 %inh with CHRF288-11 is 1.087%. The CMK %inh in the test on CMK was -3.517%. The CMS %inh in the test on CMS is recorded as -0.5738%. In the test on M07e, this compound showed an M07e %inh of 1.122%. Besides, the ML-2 %inh in the test on ML-2 amounted to 0.1396%. In the test with MOLM-13, this compound returned an MOLM-13 %inh of 1.341%. In the test with MV4-11, this compound registered an MV4-11 %inh of 2.919%. Moreover, the U937 %inh in the test on U937 was -1.233%.
